# Compound activity: PubChem BioAssay, Broad Institute
# Rows were chosen to be rich in hits. Some 2.3% of all compounds tested hit in one or more screens of this group.
# PDI turbidity – blocks human protein disulfide isomerase activity | P07237 | PDI insulin aggregation turbidity, A650, 90 min | inhibition, % at 10 µM | 350,000 compounds, 0.052% hits | AID 588391;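 active = mean inhibition across replicates of 30% or more, whatever share of single replicates reach that level; inconclusive = mean inhibition below 30% while every single replicate reaches 30%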
# DENV2 CPE rescue – protects cells from dengue virus 2 cytopathic effect. DENV2-infected cells, cytopathic effect rescue, plate reader. CPE inhibition, % at 9.99 µM. 350,000 compounds, 1.7% hits. AID 651640; in the data active = CPE inhibition above about 20%, passing the limit was not always enough; inconclusive = no clear call, values can overlap the other calls; tested in BHK-21 cells;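 also: 0% = median of neutral control wells and 100% = median of positive control wells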
# SIRT5 inh – blocks human SIRT5 desuccinylation of peptide; inhibition, % at 15 µM; AID 652115; 330,000 compounds, 1.1% hits; Purified SirT5, succinyl-peptide AMC, trypsin-coupled fluorescence; in the data active = inhibition above about 15%; inconclusive = no clear call, values can overlap the other calls
# ERp5 block – blocks human ERp5 reductase activity on insulin | ERp5 insulin aggregation, absorbance 650 nm, 90 min | inhibition, % at 9.99 µM | Q15084 | 350,000 compounds, 0.05% hits;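 active = mean replicate inhibition above about 25%, with every replicate also reaching it, limit read from the data, passing the limit was not always enough; inconclusive = only one of those two criteria met; inactive = neither criterion met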
# Rtt109 Vps75 – C. albicans Rtt109 histone acetyltransferase inhibition; purified Rtt109/Vps75, ThioGlo CoA-SH fluorescence, 4 h; inhibition, % at 34.9 µM; 330,000 compounds, 0.16% hits; AID 540336;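 active = inhibition of at least 50% in every replicate; inconclusive = best replicate reaches 50% inhibition but some replicates fall short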
# Target sequence (Q5AAJ8 whole entry, looked up): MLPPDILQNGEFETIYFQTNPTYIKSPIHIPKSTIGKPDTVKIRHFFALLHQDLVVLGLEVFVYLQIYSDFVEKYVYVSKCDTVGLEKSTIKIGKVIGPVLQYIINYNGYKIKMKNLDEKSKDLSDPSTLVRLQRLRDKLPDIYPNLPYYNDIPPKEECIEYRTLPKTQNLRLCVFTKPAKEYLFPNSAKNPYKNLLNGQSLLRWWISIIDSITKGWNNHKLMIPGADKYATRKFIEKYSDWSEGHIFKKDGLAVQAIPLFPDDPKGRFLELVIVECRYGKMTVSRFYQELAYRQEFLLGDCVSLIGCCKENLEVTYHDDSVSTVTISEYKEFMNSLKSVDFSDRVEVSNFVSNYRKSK
# * marks the source's active call; other numbers are inactive results; ? = inconclusive; · = no result given; ! = not confirmed by another sample.
SMILES,PDI turbidity,DENV2 CPE rescue,SIRT5 inh,ERp5 block,Rtt109 Vps75
C/C=C/c1cnc2c(c1)C(=O)N([C@@H](C)CO)C[C@H](C)[C@H](CN(C)Cc1cncnc1)O2,·,37*,1,8,·
O=c1c2cc(F)ccc2sn1-c1ccc(F)cc1,-3,·,·,·,?
O=C(OCC(=O)c1c[nH]c2ccccc12)c1cncc(Br)c1,-9,-6,3,-13,12
COCCNC(=O)[C@H]1[C@H](CO)[C@H]2Cn3c(ccc(-c4ccc(OC)cc4)c3=O)[C@@H]1N2C(=O)NC(C)C,·,-5,-84,6,·
Cc1ccc(S(=O)(=O)Nc2ccc3c(c2)CC(=O)N([C@H](C)CO)C[C@@H](C)[C@@H](CN(C)CC2CCCCC2)O3)cc1,·,16,11,-1,·
COc1ccccc1C(=O)/C=C/c1ccc(N2CCCCC2)c([N+](=O)[O-])c1,-6,-10,-2,-7,-2
O=C(c1ccc(F)cc1F)N1CCCC(c2nc(-c3ccc(F)cc3)no2)C1 (stereo not given),-7,1,·,2,4
C/C=C/c1ccc(C2[C@H]3CNC[C@@H]2N3S(=O)(=O)c2ccccc2C)cc1 (stereo not given in full),·,20*!,2,-1,·
CNC(=O)C[C@H]1CC[C@@H]2[C@H](COc3ccc(NC(=O)C4CC4)cc3C(=O)N2C)O1,·,-3,·,·,·
COc1ccc(NC(=O)N2CCCCN3[C@H](C2)[C@@H](c2ccc(-c4ccccc4F)cc2)[C@@H]3CO)cc1,·,-25,8,-8,·
CCCN(C)C[C@@H]1Oc2cc(-c3ccc(F)cc3)ccc2S(=O)(=O)N([C@@H](C)CO)C[C@@H]1C,·,-6,-3,32*,·
C[C@@H]1CN([C@H](C)CO)C(=O)c2ccccc2-c2ccccc2CO[C@H]1CN(C)S(=O)(=O)c1cn(C)cn1,·,-1,0,0,·
COc1cccc(S(=O)(=O)N[C@@H]2C=C[C@H](CC(=O)NCc3ccc(F)cc3)O[C@@H]2CO)c1,·,33*,10,0,·
N#C[C@H]1[C@@H](c2ccccc2C2=CCCC2)[C@H](CO)N1C(=O)C1CCCC1,·,41*,-5,7,·
CN(C)CC(=O)N1CC(=O)N2[C@H](CO)[C@@H](c3ccc(-c4ccc(C#N)cc4)cc3)[C@H]2C1,·,-5,-1,-6,·
CC(=O)NC[C@H]1[C@H](c2ccc(-c3cccnc3)cc2)[C@H](CO)N1C(=O)C1CCC1,·,8,·,·,·
CCN(CC)c1nc2c(c(=O)[nH]c(=O)n2C)n1Cc1ccccc1,4,-2,102*,-1,1
COc1ccc(NC(=O)N(C)C[C@H]2Oc3ccc(NC(=O)Nc4ccc(F)cc4)cc3C(=O)N([C@H](C)CO)C[C@H]2C)cc1,·,-12,-2,-6,·
COc1cccc(NC(=O)N2CC(=O)N3[C@H](C2)[C@H](c2ccc(C#CCC4CCCC4)cc2)[C@@H]3CO)c1,·,15,25*,-5,·
CS(=O)(=O)Nc1cccc(NC(=O)c2cccc3c(-c4ccc(F)c(F)c4)coc23)c1,-5,19,15*,0,·
COc1ccc2nc(SC(C)C(=O)NC3(C#N)CCCCC3)[nH]c2c1 (stereo not given),-10,-6,2,1,8
Cc1noc(C)c1S(=O)(=O)Nc1ccc2c(c1)CC(=O)N([C@H](C)CO)C[C@H](C)[C@H](CN(C)Cc1ccc(C(=O)Nc3ccccc3N)cc1)O2,·,-7,6,15,·
C[C@H]1CN([C@@H](C)CO)C(=O)c2cc(-c3ccc(F)cc3)cnc2O[C@H]1CN(C)C(=O)Nc1ccccc1F,·,-1,2,3,·
Fc1ccc(NC(=S)Nc2ccc(Br)cc2)cc1,4,·,·,·,55*
c1csc(-c2ccn[nH]2)c1,3,2,-3,1,2
SMILES,PDI turbidity,DENV2 CPE rescue,SIRT5 inh,ERp5 block,Rtt109 Vps75
CCCNC(=O)N(C)C[C@H]1Oc2cc(C3=CCCC3)ccc2S(=O)(=O)N([C@H](C)CO)C[C@H]1C,·,30*,4,0,·
CCCCNC(=O)CNC(=S)N(CCCN1CCOCC1)Cc1cccs1,-10,44*,-3,4,-6
Clc1cccc(Cc2c(-c3ccccc3)nc3ccc(Cl)cn23)c1,·,-1,-2,2,·
O=C(CSc1nc(=O)[nH]c2c1CCCC2)Nc1ccc(F)cc1F,-3,41*,-2,0,0
CCOc1ccc(C(=O)NN2CCOCC2)cc1,-9,154*,-4,3,18
O=S(=O)(c1ccc(F)cc1)N1CCCCN2[C@@H](CO)[C@@H](c3ccc(C#CC4CCCC4)cc3)[C@@H]2C1,·,-2,23*,5,·
CCOc1cc(/C=C2/SC(=S)NC2=O)ccc1OC(=O)c1ccco1,-6,5,-4,8,7
Oc1ccc(-c2n[nH]c(C(F)(F)F)c2-c2ccccc2)c(O)c1,-6,3,44*,-2,21
COc1ccccc1-c1ccc([C@@H]2[C@@H](CO)N(C(=O)C3CC3)C23CN(C(C)=O)C3)cc1,·,79*,0,-1,·
COc1ccc(-c2csc(C(C)(O)c3ccc(F)c(F)c3)n2)cc1OC (stereo not given),16,21*,-3,5,·
COc1ccc(S(=O)(=O)N2CCC3CC2c2cc(-c4ccc5c(c4)OCO5)ccc23)cc1 (stereo not given),·,89*,-1,1,·
COc1ccc(/C=C/c2nc3ccccc3c(=O)n2-c2cccc(C(=O)O)c2)cc1,8,0,18*,1,-12
O=C(NCCS(=O)(=O)N1CCN(c2ccccc2)CC1)C1CC1,-3,104*,-9,2,5
O=C(Nc1cccc(F)c1)c1ccc(S(=O)(=O)N2CCCCC2)cc1,-6,114*,-15,-16,3
COc1ccc(NC(=O)c2c(F)cccc2F)cc1S(=O)(=O)Nc1ccc(Br)cc1,4,49*,2,-1,5
COc1cccc2sc3cc(NCc4ccc(C)o4)ccc3c(=O)c12,-9,56*,·,-2,-78
CCCNC(=O)N(C)C[C@@H]1Oc2cc(C#C[C@@H](C)O)ccc2S(=O)(=O)N([C@@H](C)CO)C[C@@H]1C,·,3,-5,·,·
C[C@@H]1CN([C@H](C)CO)S(=O)(=O)c2ccc(C#Cc3ccccc3F)cc2O[C@H]1CN(C)C(=O)Cc1cccnc1,·,-11,5,-1,·
c1ccc(CCc2nc(-c3ccc(-n4cccc4)cc3)no2)cc1,-6,-4,18*,7,-15
COC(=O)C[C@@H]1CC[C@@H]2[C@@H](COc3ccc(NS(=O)(=O)c4ccccc4F)cc3C(=O)N2C)O1,·,1,·,·,·
